KB-3-1 tox – kills parental KB-3-1 adenocarcinoma cells. KB-3-1 viability, CellTiter-Glo ATP luminescence, 72 h. Potency, µM (series often up to 46.1 µM), hits mostly cytotoxic. hit rate 1.4% among 400,000. AID 1347075; also: % is scaled to controls: 0 for no effect and ±100 for the full control effect; nearly all actives have a fitted effect of over 60% in size
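Cytotoxicity in the drug-sensitive parental line KB-3-1 was scored as loss of CellTiter-Glo luminescence following 72 h incubation with compound. Values come from curve fitting of normalized concentration-response data.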
KB-V1 cytotox – kills drug-selected multidrug resistant KB-V1 cells | KB-V1 MDR cells viability, CellTiter-Glo, 72 h | Potency, µM (doses to about 46.1 µM), usual class: cytotoxic | hit rate 3.4% among 400,000 | AID 1347076; also: % is scaled to controls: 0 for no effect and ±100 for the full control effect; nearly all actives have a fitted effect of over 60% in size
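Cytotoxicity toward P-gp-expressing KB-V1 cells was determined as loss of CellTiter-Glo luminescence after 72 h at 37 degrees C. Compounds were tested in quantitative HTS format across a concentration range, with curves fitted to normalized data.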
HT1080 IDH1KD tx – kills HT-1080 cells with IDH1 knockdown; HT-1080 IDH1 knockdown viability, ATP luminescence, 48 h; Potency, µM (doses to about 46.1 µM), without a hit: at the highest dose activity, negative = toxicity, actives largely listed as cytotoxic; hit rate 2% among 360,000;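 also: 0% = DMSO wells and -100% = cell-free medium wells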
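Knockdown cells (IDH1KD HT-1080) received compounds 2 h after plating at 750 cells/well and were kept 48 h at 37 °C in 5% FBS RPMI. A CellTiter-Glo luminescence read gave % activity for curve fitting.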
HT1080NT lethal – kills 2HG-producing HT-1080-NT fibrosarcoma cells | Potency, µM (series often up to 46.1 µM), inactives show at the highest dose activity, negative = less viability, most hits filed as cytotoxic | HT-1080-NT fibrosarcoma viability, CellTiter-Glo ATP luminescence, 48 h | hit rate 1.6% among 360,000;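 also: NT is the 2HG producing partner of a matched IDH1 knockdown line; 0% = DMSO-treated cells and -100% = media-only wells without cells; nearly all actives have a fitted effect of over 55% in size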
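HT-1080-NT; 750 cells/well; 5% FBS RPMI; 48 h compound, 37 degrees C; CellTiter-Glo luminescence; curve fitting and curve-class assignment.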
MCF10A rerep – DNA re-replication induction in MCF 10a cells | MCF 10A DNA re-replication, Hoechst nuclear intensity, 48 h | Potency, µM (titrated, usually from 46.1 µM), for the others: at the highest dose activity, positive = re-replication, most hits filed as activators | hit rate 2.9% among 350,000 | AID 624296; also: % of control where 0% means no effect; nearly all actives have a fitted effect of over 50% in size
SW480 rereplic – induces DNA re-replication in SW480 colon adenocarcinoma cells | Potency, µM (top dose mostly 46.1 µM), inactives show top-dose re-replication activation, hits mostly activators | SW480 DNA re-replication, Hoechst DNA content imaging, 48 h | hit rate 1.8% among 340,000; also: % of control where 0% means no effect; nearly all actives have a fitted effect of over 55% in size
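250 cells/well; 23 nL cpd via pin tool; 48 hr, 37 C, 5% CO2; Hoechst 40 min; imager read of total nuclear intensity, ex 405/em 500-530 nm.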
* marks the source's active call; other numbers are inactive results; [ ] = remark or other dose. Most compounds without a hit are left out; they make up all but 7.9% or so of the library. Calls follow the shape of the dose curve; as a rule, active = well fitted curve in the direction sought with a large enough effect; inconclusive = small, poorly fitted or top-dose-only effect, or another doubt; inactive = no such curve, though single readings can be large; an effect the other way counts as inactive or inconclusive. Potency is read from the fitted curve at half-maximal effect.

Screening CCCn1c(=N)n(CC(O)COc2ccc(C)cc2)c2ccccc21 (stereo not given) returned KB-3-1 tox inactive, KB-V1 cytotox inconclusive, HT1080 IDH1KD tx 16.4µM*, HT1080NT lethal 16.4µM*, MCF10A rerep -31.9% and SW480 rereplic inconclusive.
CCOc1ccc(S(=O)(=O)N(C)CCO)cc1-c1nc2c(C(C)(C)C)nn(C)c2c(=O)[nH]1 was read as KB-3-1 tox inconclusive, KB-V1 cytotox 10.3µM*, HT1080 IDH1KD tx -7.4%, HT1080NT lethal -6.0%, MCF10A rerep 0.8% and SW480 rereplic -7.9%.
For CCN(CC)c1ccc(/C=N/NC(=O)c2nnn(-c3nonc3N)c2C(C)C)c(O)c1 the results were KB-3-1 tox 1.3µM*, KB-V1 cytotox inactive, HT1080 IDH1KD tx 1.3µM*, HT1080NT lethal inconclusive, MCF10A rerep 18.4µM* and SW480 rereplic 23.1µM*.
For Cc1ccccc1N1C(N)=NC(N)=NC1(C)C the results were KB-3-1 tox inactive, KB-V1 cytotox inactive, HT1080 IDH1KD tx 13.2%, HT1080NT lethal 8.8%, MCF10A rerep -2.1% and SW480 rereplic -3.2%.
Cc1noc(C)c1NC(=O)N(C)C[C@@H]1OCc2cnnn2CCCC(=O)N([C@@H](C)CO)C[C@@H]1C was read as KB-3-1 tox inactive, KB-V1 cytotox inactive, HT1080 IDH1KD tx -1.5% and HT1080NT lethal -0.4%.
For Cc1ccc(-c2nc(CSCC(=O)Nc3cc(C)on3)c(C)o2)cc1 the results were KB-3-1 tox inactive, KB-V1 cytotox 23.1µM*, HT1080 IDH1KD tx -5.2%, HT1080NT lethal 10.0%, MCF10A rerep 0.7% and SW480 rereplic -12.9%.
For CCOC(=O)c1[nH]c(C)c(C(=O)OCc2ccccc2F)c1C the results were KB-3-1 tox 4.61µM*, KB-V1 cytotox 2.31µM*, HT1080 IDH1KD tx 9.2µM*, HT1080NT lethal 11.6µM*, MCF10A rerep 8.2µM* and SW480 rereplic 7.31µM*.
`O=C(Nc1ccncc1)C1c2ccccc2Oc2ccccc21` gave KB-3-1 tox inactive, KB-V1 cytotox 14.6µM*, HT1080 IDH1KD tx -16.9%, HT1080NT lethal -0.2%, MCF10A rerep -0.9% and SW480 rereplic -3.0%.
Screening Nc1ccccc1SSc1ccccc1N returned KB-3-1 tox inactive, KB-V1 cytotox inactive, HT1080 IDH1KD tx 23.1µM*, HT1080NT lethal inconclusive, MCF10A rerep 15.5% and SW480 rereplic 5.9%.
CCc1cccc2c(C(=O)CN3C(=O)C(=O)N(C4CCCC4)C3=O)c[nH]c12 was read as KB-3-1 tox inactive, KB-V1 cytotox inactive, HT1080 IDH1KD tx -2.7%, HT1080NT lethal -3.0%, MCF10A rerep 16.0% and SW480 rereplic -4.0%.
For N#CC1(NC(=O)CSc2nnc(C3CC3)n2N)CCCCC1 the results were KB-3-1 tox inactive, KB-V1 cytotox inactive, HT1080 IDH1KD tx 16.5% and HT1080NT lethal 15.4%.
For O=C(Nc1cccc2ncccc12)c1ccc(-c2ccc(Br)cc2)o1 the results were KB-3-1 tox inactive, KB-V1 cytotox 10.3µM*, HT1080 IDH1KD tx inconclusive, HT1080NT lethal inconclusive, MCF10A rerep 1.3% and SW480 rereplic 0.5%.
`Cc1ccc(/C=N/NC(=O)Cc2ccc(Cl)cc2)c(O)c1` gave KB-3-1 tox inconclusive, KB-V1 cytotox 7.31µM*, HT1080 IDH1KD tx 18.4µM*, HT1080NT lethal inconclusive, MCF10A rerep 14.5% and SW480 rereplic 7.31µM*.
O=C(CCN1CCC(c2ccccc2)C1)c1ccccc1 (stereo not given) was read as KB-3-1 tox inactive, KB-V1 cytotox inactive, HT1080 IDH1KD tx inconclusive, HT1080NT lethal 11.9%, MCF10A rerep inconclusive and SW480 rereplic inconclusive.
Cc1nnc(Cc2ccccc2)c2n[nH]c(C)c12 was read as KB-3-1 tox inactive, KB-V1 cytotox inactive, HT1080 IDH1KD tx -13.2% and HT1080NT lethal -4.3%.
For Cc1csc(=O)n1CCC(=O)OCC(=O)Nc1ccc(F)c(F)c1F the results were KB-3-1 tox inactive, KB-V1 cytotox inactive, HT1080 IDH1KD tx 9.3%, HT1080NT lethal -2.5%, MCF10A rerep -1.3% and SW480 rereplic -4.9%.
`C=CCOc1nc2c(c(=O)n(C)c(=O)n2C)n1Cc1ccccc1Cl` gave KB-3-1 tox inconclusive, KB-V1 cytotox 7.31µM*, HT1080 IDH1KD tx inconclusive, HT1080NT lethal 5.5%[9.24 µM], MCF10A rerep inconclusive and SW480 rereplic -3.0%.
`O=C(c1ccccc1Cl)N1CCN(S(=O)(=O)c2cccs2)CC1` gave KB-3-1 tox inactive, KB-V1 cytotox inactive, HT1080 IDH1KD tx 1.1%, HT1080NT lethal 9.2%, MCF10A rerep -0.4% and SW480 rereplic 4.7%.
COc1ccc(/C=N/NC(=O)c2cc3c(ccc4ccccc43)o2)cc1OC was read as KB-3-1 tox inconclusive, KB-V1 cytotox inconclusive, HT1080 IDH1KD tx -17.1%, HT1080NT lethal -3.4%, MCF10A rerep 16.4µM* and SW480 rereplic inconclusive.
Cc1ccc(O)c(C(=O)c2cnc3c(c2)CN(CCC(C)C)C(=O)N3)c1 was read as KB-3-1 tox inactive, KB-V1 cytotox inactive, HT1080 IDH1KD tx inconclusive, HT1080NT lethal inconclusive, MCF10A rerep 18.6% and SW480 rereplic 15.1%.
For Fc1cccc(Cc2c(C3CCCCC3)nc3ccc(Br)cn23)c1 the results were KB-3-1 tox inactive, KB-V1 cytotox inactive, HT1080 IDH1KD tx -0.2% and HT1080NT lethal -2.2%.
For Cc1ccc(Nc2c(-c3ccccn3)nc3cc(C)ccn23)cc1 the results were KB-3-1 tox inconclusive, KB-V1 cytotox inconclusive, HT1080 IDH1KD tx 5.8µM*, HT1080NT lethal 5.8µM*, MCF10A rerep inconclusive and SW480 rereplic 7.5%.
For Oc1ccccc1CNc1ccc(Br)cn1 the results were KB-3-1 tox inactive, KB-V1 cytotox inactive, HT1080 IDH1KD tx 11.6µM*, HT1080NT lethal 10.3µM*, MCF10A rerep inconclusive and SW480 rereplic 0.3%.
For Nc1nc(SCc2ccccc2)c2[nH]cnc2n1 the results were KB-3-1 tox inactive, KB-V1 cytotox inactive, HT1080 IDH1KD tx -1.0%, HT1080NT lethal 6.8%, MCF10A rerep 1.4% and SW480 rereplic 56.6%.
`O=Cc1ccc(-c2ccccc2C(=O)O)o1` gave KB-3-1 tox inactive, KB-V1 cytotox inconclusive, HT1080 IDH1KD tx 17.8%, HT1080NT lethal 17.5%, MCF10A rerep 9.6% and SW480 rereplic 1.5%.

Screens: PubChem BioAssay, National Center for Advancing Translational Sciences (NCATS)
